Results reported in PubChem BioAssay (NCATS).
Inconclusive results are not listed. Calls of active or inactive are those of the source. Calls follow the shape of the dose curve; as a rule, active = well fitted curve in the direction sought with a large enough effect; inconclusive = small, poorly fitted or top-dose-only effect, or another doubt; inactive = no such curve, though single readings can be large; an effect the other way counts as inactive or inconclusive.

test: Viability qHTS for spleen associated tyrosine kinase inhibitor (SYKi) naive MV4-11 cells (AID 1963823); settings: MV4-11 AML viability, CellTiter-Glo luminescence, 72 h; series mostly up to 45 µM; viability (% of control): at the top concentration; also: nearly all actives have a fitted effect of over 40% in size
Method in brief: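 Seeding of 500 SYKi-naive MV4-11 cells per well onto pre-dispensed compounds preceded a 72 hr incubation at 37 C. Luminescent CellTiter-Glo signal, read after 10 min at room temperature, reflected viable cells.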
Potency is read from the fitted curve at half-maximal effect.

| Structure (SMILES) | Potency | viability (% of control) |
| --- | --- | --- |
| Cn1nccc1Nc1nccc(-c2cc3c(s2)C(C)(C)N(CCN2CCOCC2)C3=O)n1 | 3.72 µM (active) |  |
| CC1=C(CO)C(=O)O[C@@H]([C@@H](C)[C@H]2CC[C@H]3[C@@H]4C[C@H]5O[C@]56[C@@H](O)C=CC(=O)[C@]6(C)[C@H]4CC[C@]23C)C1 | 0.296 µM (active) |  |
| O=C1OC2(c3ccccc31)c1cc(I)c(O)c(I)c1Oc1c2cc(I)c(O)c1I |  | 53.5% (inactive) |
| CC(=O)OCC(=O)[C@@]1(O)[C@H](OC(C)=O)C[C@H]2[C@@H]3CCC4=CC(=O)C=C[C@]4(C)[C@@]3(F)[C@@H](O)C[C@@]21C |  | 112% (inactive) |
| C#C[C@]1(OC(C)=O)CC[C@H]2[C@@H]3CCC4=C/C(=N/O)CC[C@@H]4[C@H]3CC[C@@]21CC | 26.6 µM (active) |  |
| CCOC(=O)N1CCN(/[N+]([O-])=N/Oc2ccc([N+](=O)[O-])cc2[N+](=O)[O-])CC1 | 2.95 µM (active) |  |
| CN1CCN(c2cc3c(nn2)Oc2ccccc2N3C)CC1 |  | 62.5% [at 17.3 µM] (inactive) |
| O=C(O)C1(C(=O)O)CCC1.[NH2-].[NH2-].[Pt+2] |  | 55.2% (inactive) |
| Cc1ccc(S(=O)(=O)NC(=O)NC2CCCCCCC2)cc1 |  | 82.2% (inactive) |
| c1ccc(CNCc2ccc(CN3CCCNCCNCCCNCC3)cc2)nc1 |  | 93% (inactive) |
| CSc1ccc(/C=C2/C(C)=C(CC(=O)O)c3cc(F)ccc32)cc1 |  | 67% (inactive) |
| O=C(O)c1ccc(-n2nc(-c3ccccc3O)nc2-c2ccccc2O)cc1 | 16.8 µM (active) |  |
| CCCOC(=O)c1ccc(N)cc1 |  | 97.3% (inactive) |
| CC(C)COC(=O)c1ccc(N)cc1 |  | 75.1% (inactive) |
| CC(C)(C)NCC(O)c1cc(O)cc(O)c1 (stereo not drawn) |  | 41.3% (inactive) |
| Cn1cc(C2=C(c3cn(C)c4cc([N+](=O)[O-])ccc34)C(=O)NC2=O)c2ccccc21 | 0.296 µM (active) |  |
| Cc1cccc(C)c1NC(=O)CN(CC(=O)O)CC(=O)O |  | 72.7% (inactive) |
| C=C1C[C@H]2[C@@H]3C=C(C)C4=CC(=O)CC[C@]4(C)[C@H]3CC[C@]2(C)[C@@]1(OC(C)=O)C(C)=O | 18.8 µM (active) |  |
| Cc1c(-c2ccc(-c3ccccc3F)cc2)nc2ccc(F)cc2c1C(=O)O | 0.148 µM (active) |  |
| CN(C)/C(N)=N/C(=N)N | inactive |  |
| O=C(CCOCCOCCOCCOCCC(=O)Nc1c(I)cc(I)c(C(=O)O)c1I)Nc1c(I)cc(I)c(C(=O)O)c1I |  | 86.6% (inactive) |
| COC(=O)[C@@H]1CC2=CC(=O)CC[C@]2(C)[C@@]23O[C@@H]2C[C@@]2(C)[C@@H](CC[C@@]24CCC(=O)O4)[C@H]13 | inactive |  |
| Oc1ccc(/C=C/c2cc(O)cc(O)c2)cc1 | 16.6 µM (active) |  |
| Cc1ccc(Nc2nnc(Cc3ccncc3)c3ccccc23)cc1Br | 14.8 µM (active) |  |
| C[C@@H](c1ncncc1F)C(O)(Cn1cncn1)c1ccc(F)cc1F (stereo partly drawn) |  | 74% (inactive) |
| CCN(CC)CCNC(=O)c1c(C)[nH]c(/C=C2/C(=O)Nc3ccc(-c4csc(-c5ccccc5)n4)cc32)c1C | 0.468 µM (active) |  |
| CC(=O)OCC(=O)[C@@]1(O)CC[C@H]2[C@@H]3CCC4=CC(=O)C=C[C@]4(C)[C@H]3[C@@H](O)C[C@@]21C |  | 84.6% (inactive) |
| CN1C(N)=N[C@](C)(c2cc(NC(=O)c3ccc(F)cn3)ccc2F)CS1(=O)=O |  | 56.1% (inactive) |

test: Viability qHTS for spleen associated tyrosine kinase inhibitor (SYKi) drug resistant MV4-11 cells (AID 1963824); settings: SYKi-resistant MV4-11 viability, CellTiter-Glo, 72 h; series mostly up to 45 µM; viability, % of control: at the top concentration; also: nearly all actives have a fitted effect of over 35% in size
Method in brief: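 CellTiter-Glo luminescence, read 10 min after reagent addition, reports viability after a 72 hr compound exposure. Cells are an MV4-11 line made resistant to SYK inhibition, seeded at 500 per well onto compound-containing plates.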

| Structure (SMILES) | Potency | viability, % of control |
| --- | --- | --- |
| CCC(C)/C=C(C)/C=C/C(=O)C1CCC(O)C(C)(O)C1=O (stereo not drawn) | 13 µM (active) |  |
| CC1(CO)CC(O)[C@]2(C(=O)O)CCC34CC3(C=CC3[C@]5(C)C(CC[C@]34C)C(C)(CO)[C@@H](O)[C@H](O)[C@@H]5O)C2C1 (stereo partly drawn) | 11.2 µM (active) |  |
| COC(=O)CC(C)(O)CC(=O)OCc1ccc(O[C@@H]2O[C@H](CO)[C@@H](O)[C@H](O)[C@H]2O)cc1 (stereo partly drawn) |  | 100% [at 17.3 µM] (inactive) |
| CCc1cc2c(cc1CC)CC(NCC(O)c1ccc(O)c3[nH]c(=O)ccc13)C2 (stereo not drawn) | 13 µM (active) |  |
| CC(C)n1cnc2c(Nc3cccc(Cl)c3)nc(NCCO)nc21 | 1.84 µM (active) |  |
| CNC(C)C(=O)NC(C(=O)N1CCCC1c1nc(C(=O)c2ccc(F)cc2)cs1)C1CCCCC1 (stereo not drawn) | 2.59 µM (active) |  |
| O=C(Cc1c(F)cccc1F)Nc1cc(OCc2ccc(Cl)cc2)ccn1 | 14.6 µM (active) |  |
| O=Nc1c(-c2c(O)[nH]c3ccc(F)cc23)[nH]c2ccccc12 | 0.058 µM (active) |  |
| CN(C)c1ccc2c(c1)OC(N)=C(C#N)C2c1cccc(C(F)(F)F)c1 (stereo not drawn) | 0.184 µM (active) |  |
| CC(C)=CCc1c(O)cc2oc3cc(C)cc(O)c3c2c1C | 23.1 µM (active) |  |
| Cc1cc(N)c2ccccc2[n+]1CCCCCCCCCC[n+]1c(C)cc(N)c2ccccc21 | 0.58 µM (active) |  |
| CN(C)CCOC(C)(c1ccccc1)c1ccc(Cl)cc1 (stereo not drawn) | 16.4 µM (active) |  |

test: Cellular viability qHTS for adrenocortical cancer (ACC) cell line NCI-H295R (AID 1963990); settings: CellTiter-Glo ATP luminescence, 48 h; series mostly up to 46.1 µM; activity change, negative = viability loss: at the top concentration; also: nearly all actives have a fitted effect of over 60% in size;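 as to activity change, negative = viability loss: 0% = DMSO only wells and -100% = full killing with cytotoxic reference compound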
Method in brief: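 IC50 and maximal efficacy derive from four-parameter logistic modelling of titration curves, with reads scaled between DMSO-only wells (0%) and doxorubicin hydrochloride (100% inhibition). Compounds spanned up to 46 uM over 48 h.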

| Structure (SMILES) | activity change, negative = viability loss | Potency |
| --- | --- | --- |
| Cn1nccc1Nc1nccc(-c2cc3c(s2)C(C)(C)N(CCN2CCOCC2)C3=O)n1 | 8.05% (inactive) |  |
| CC1=C(CO)C(=O)O[C@@H]([C@@H](C)[C@H]2CC[C@H]3[C@@H]4C[C@H]5O[C@]56[C@@H](O)C=CC(=O)[C@]6(C)[C@H]4CC[C@]23C)C1 |  | 0.447 µM (active) |
| O=C1OC2(c3ccccc31)c1cc(I)c(O)c(I)c1Oc1c2cc(I)c(O)c1I | -5.38% (inactive) |  |
| CC(=O)OCC(=O)[C@@]1(O)[C@H](OC(C)=O)C[C@H]2[C@@H]3CCC4=CC(=O)C=C[C@]4(C)[C@@]3(F)[C@@H](O)C[C@@]21C | 6.86% (inactive) |  |
| C#C[C@]1(OC(C)=O)CC[C@H]2[C@@H]3CCC4=C/C(=N/O)CC[C@@H]4[C@H]3CC[C@@]21CC |  | 20.6 µM (active) |
| CCOC(=O)N1CCN(/[N+]([O-])=N/Oc2ccc([N+](=O)[O-])cc2[N+](=O)[O-])CC1 |  | 22.4 µM (active) |
| CN1CCN(c2cc3c(nn2)Oc2ccccc2N3C)CC1 | -23.9% [at 20 µM] (inactive) |  |
| O=C(O)C1(C(=O)O)CCC1.[NH2-].[NH2-].[Pt+2] | -18.6% (inactive) |  |
| Cc1ccc(S(=O)(=O)NC(=O)NC2CCCCCCC2)cc1 | -8.62% (inactive) |  |
| c1ccc(CNCc2ccc(CN3CCCNCCNCCCNCC3)cc2)nc1 | -0.83% (inactive) |  |
| CSc1ccc(/C=C2/C(C)=C(CC(=O)O)c3cc(F)ccc32)cc1 |  | 25.9 µM (active) |
| O=C(O)c1ccc(-n2nc(-c3ccccc3O)nc2-c2ccccc2O)cc1 |  | 31.6 µM (active) |
| CCCOC(=O)c1ccc(N)cc1 | 12.4% (inactive) |  |
| CC(C)COC(=O)c1ccc(N)cc1 | -6.37% (inactive) |  |
| CC(C)(C)NCC(O)c1cc(O)cc(O)c1 (stereo not drawn) |  | 25.9 µM (active) |
| Cn1cc(C2=C(c3cn(C)c4cc([N+](=O)[O-])ccc34)C(=O)NC2=O)c2ccccc21 |  | 0.178 µM (active) |
| Cc1cccc(C)c1NC(=O)CN(CC(=O)O)CC(=O)O | -4.39% (inactive) |  |
| C=C1C[C@H]2[C@@H]3C=C(C)C4=CC(=O)CC[C@]4(C)[C@H]3CC[C@]2(C)[C@@]1(OC(C)=O)C(C)=O | -11.1% (inactive) |  |
| Cc1c(-c2ccc(-c3ccccc3F)cc2)nc2ccc(F)cc2c1C(=O)O | -18.7% (inactive) |  |
| CN(C)/C(N)=N/C(=N)N | -26.7% (inactive) |  |
| O=C(CCOCCOCCOCCOCCC(=O)Nc1c(I)cc(I)c(C(=O)O)c1I)Nc1c(I)cc(I)c(C(=O)O)c1I | -6.21% (inactive) |  |
| COC(=O)[C@@H]1CC2=CC(=O)CC[C@]2(C)[C@@]23O[C@@H]2C[C@@]2(C)[C@@H](CC[C@@]24CCC(=O)O4)[C@H]13 |  | inactive |
| Oc1ccc(/C=C/c2cc(O)cc(O)c2)cc1 |  | inactive |
| Cc1ccc(Nc2nnc(Cc3ccncc3)c3ccccc23)cc1Br | -17.8% (inactive) |  |
| C[C@@H](c1ncncc1F)C(O)(Cn1cncn1)c1ccc(F)cc1F (stereo partly drawn) | -19.6% (inactive) |  |
| CCN(CC)CCNC(=O)c1c(C)[nH]c(/C=C2/C(=O)Nc3ccc(-c4csc(-c5ccccc5)n4)cc32)c1C |  | 3.55 µM (active) |
| CC(=O)OCC(=O)[C@@]1(O)CC[C@H]2[C@@H]3CCC4=CC(=O)C=C[C@]4(C)[C@H]3[C@@H](O)C[C@@]21C |  | inactive |
| CN1C(N)=N[C@](C)(c2cc(NC(=O)c3ccc(F)cn3)ccc2F)CS1(=O)=O | -16.1% (inactive) |  |
